Measurements: PubChem BioAssay (NCATS)
Results filed as inconclusive are left out. Active and inactive are the calls of the source. Unless noted, calls come from the whole dose curve; as a rule, active = well fitted curve in the direction sought with a large enough effect; inconclusive = small, poorly fitted or top-dose-only effect, or another doubt; inactive = no such curve, though single readings can be large; an effect the other way counts as inactive or inconclusive.

How the values were obtained:
[1] = target: Estrogen receptor (Homo sapiens) (UniProt P03372); test: qHTS assay for small molecule antagonists of estrogen receptor alpha signaling (AID 588513; active = well fitted curve in the direction sought with a large enough effect in the signal ratio, with a control signal flat, not every such curve was filed as active; the % refers to the signal ratio; note: % is set by controls: 0 for no effect and ±100 for the full control effect)
Estrogen receptor (Homo sapiens), sequence (P03372 whole entry, looked up): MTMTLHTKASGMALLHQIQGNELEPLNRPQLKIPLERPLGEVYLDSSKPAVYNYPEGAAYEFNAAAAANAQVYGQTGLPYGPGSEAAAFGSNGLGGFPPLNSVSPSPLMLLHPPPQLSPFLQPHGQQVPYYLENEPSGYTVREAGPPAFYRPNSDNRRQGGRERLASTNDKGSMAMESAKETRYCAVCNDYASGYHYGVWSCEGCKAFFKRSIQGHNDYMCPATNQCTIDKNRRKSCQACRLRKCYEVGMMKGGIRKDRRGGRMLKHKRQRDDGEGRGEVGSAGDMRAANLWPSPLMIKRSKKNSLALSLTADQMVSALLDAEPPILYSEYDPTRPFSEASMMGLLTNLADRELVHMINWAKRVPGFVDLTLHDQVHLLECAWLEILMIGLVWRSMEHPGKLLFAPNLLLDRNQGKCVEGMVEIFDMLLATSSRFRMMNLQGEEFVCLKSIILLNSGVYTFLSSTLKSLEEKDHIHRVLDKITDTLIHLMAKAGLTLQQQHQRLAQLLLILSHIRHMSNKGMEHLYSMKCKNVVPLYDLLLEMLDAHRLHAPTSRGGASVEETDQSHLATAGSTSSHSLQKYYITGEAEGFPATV
Procedure, shortened: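 Antagonist mode: inhibition of 0.5 nM 17-beta-estradiol-driven beta-lactamase reporter in HEK 293 ER-alpha-UAS-bla cells, 18 h at 37C, CCF4 readout after 2 h at RT. Normalised to estradiol and DMSO; titration fitted to Hill.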

[2] = target: Estrogen receptor (Homo sapiens) (UniProt P03372); test: qHTS assay for small molecule agonists of estrogen receptor alpha signaling (AID 588514; calls by dose curve; note: nearly all actives have a fitted effect of over 70% in size; note: potency is the fitted concentration of half-maximal effect;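 for activation: 0% = vehicle only and 100% = reference agonist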)
Procedure, shortened: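 Read-out: CCF4 fluorescence from a beta-lactamase reporter in ER-alpha-UAS-bla HEK 293 cells after 18 hrs of compound exposure at 37 C. Normalized to 20 nM 17-beta-estradiol (100%) and DMSO (0%).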

[3] = qHTS assay for small molecule antagonists of peroxisome proliferator-activated receptor delta signaling (AID 588535; active = well fitted inhibition curve with a large enough effect in the signal ratio, with a control signal flat, not every such curve was filed as active; the % refers to the signal ratio;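 for max response: cells co-treated with a PPAR-delta agonist as stimulator during compound exposure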); conditions: HEK293T PPARd-UAS-bla, beta-lactamase FRET ratio, 18 h; 460 nm channel
Procedure, shortened: (§1)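 Compounds tested in titration on PPAR-delta-UAS-bla HEK293T cells grown in charcoal/dextran-stripped serum (2%); beta-lactamase activity read via CCF4 emission at 460 and 530 nm.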

[4] = target: Peroxisome proliferator-activated receptor delta (Homo sapiens) (UniProt Q03181); test: as above
Peroxisome proliferator-activated receptor delta (Homo sapiens), sequence (Q03181 whole entry, looked up): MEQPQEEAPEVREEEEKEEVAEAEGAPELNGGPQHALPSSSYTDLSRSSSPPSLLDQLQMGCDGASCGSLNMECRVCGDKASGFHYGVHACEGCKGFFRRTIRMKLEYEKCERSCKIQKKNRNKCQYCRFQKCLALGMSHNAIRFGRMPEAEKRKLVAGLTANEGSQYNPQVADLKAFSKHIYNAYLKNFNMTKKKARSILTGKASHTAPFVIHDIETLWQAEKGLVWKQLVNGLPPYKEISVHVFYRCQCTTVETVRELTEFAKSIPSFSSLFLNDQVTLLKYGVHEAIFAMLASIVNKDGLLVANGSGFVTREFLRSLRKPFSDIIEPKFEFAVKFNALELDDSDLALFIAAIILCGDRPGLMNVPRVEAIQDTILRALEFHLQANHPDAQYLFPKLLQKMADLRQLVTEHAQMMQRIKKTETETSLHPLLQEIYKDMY
Procedure, shortened: as §1

[5] = qHTS assay for small molecule agonists of retinoid X receptor alpha signaling (AID 588544; calls by dose curve;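 for activation: 0% = DMSO basal wells and 100% = reference agonist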); conditions: HEK293T RXRa-UAS-bla, beta-lactamase reporter, 18 h; 530 nm emission
[6] = target: Retinoic acid receptor RXR-alpha (Homo sapiens) (UniProt P19793); test: as above
Retinoic acid receptor RXR-alpha (Homo sapiens), sequence (P19793 whole entry, looked up): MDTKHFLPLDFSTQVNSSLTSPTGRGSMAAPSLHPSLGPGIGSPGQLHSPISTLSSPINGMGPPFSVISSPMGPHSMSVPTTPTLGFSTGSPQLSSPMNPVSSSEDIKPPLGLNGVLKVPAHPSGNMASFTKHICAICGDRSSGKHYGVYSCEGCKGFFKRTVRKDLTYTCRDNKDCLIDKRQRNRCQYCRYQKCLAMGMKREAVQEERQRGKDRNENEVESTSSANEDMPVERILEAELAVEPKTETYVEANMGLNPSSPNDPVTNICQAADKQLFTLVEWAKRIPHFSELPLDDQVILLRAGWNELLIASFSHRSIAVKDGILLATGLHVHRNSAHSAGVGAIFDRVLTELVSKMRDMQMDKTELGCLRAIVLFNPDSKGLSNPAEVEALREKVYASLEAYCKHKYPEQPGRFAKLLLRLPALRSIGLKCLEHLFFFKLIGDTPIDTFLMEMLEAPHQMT

[7] = target: Thyroid hormone receptor beta (Homo sapiens) (UniProt P10828); test: qHTS assay for small molecule agonists of thyroid hormone receptor beta signaling (AID 588545; calls by dose curve)
Thyroid hormone receptor beta (Homo sapiens), sequence (P10828 whole entry, looked up): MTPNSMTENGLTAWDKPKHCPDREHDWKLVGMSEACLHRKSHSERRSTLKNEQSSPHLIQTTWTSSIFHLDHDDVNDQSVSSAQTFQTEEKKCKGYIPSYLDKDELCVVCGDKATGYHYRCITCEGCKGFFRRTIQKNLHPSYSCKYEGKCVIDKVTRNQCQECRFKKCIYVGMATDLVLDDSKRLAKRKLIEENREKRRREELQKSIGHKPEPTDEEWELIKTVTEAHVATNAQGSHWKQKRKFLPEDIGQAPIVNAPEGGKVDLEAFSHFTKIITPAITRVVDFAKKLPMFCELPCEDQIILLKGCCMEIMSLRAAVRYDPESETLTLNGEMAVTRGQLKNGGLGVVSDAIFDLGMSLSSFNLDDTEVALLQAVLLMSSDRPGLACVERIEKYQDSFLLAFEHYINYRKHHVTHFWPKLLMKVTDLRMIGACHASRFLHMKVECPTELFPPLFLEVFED
Procedure, shortened: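 Agonist activity was read as beta-lactamase CCF4 fluorescence (405 ex, 460/530 em), scaled between DMSO (0%) and 10 nM T3 (100%), then Hill-fitted for EC50 and efficacy. HEK 293 TR-UAS-bla cells in 2% charcoal/dextran FBS medium were exposed 18 h at 37 C.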

[8] = qHTS assay for small molecule antagonists of retinoid X receptor alpha signaling (AID 588546; active = well fitted inhibition curve with a large enough effect in the signal ratio, with a control signal flat, not every such curve was filed as active; the % refers to the signal ratio;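 note: cells stimulated with 9-cis-retinoic acid as agonist; % is set by controls: 0 for no effect and ±100 for the full control effect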); conditions: HEK293T RXRa-UAS-bla, beta-lactamase ratio, antagonist mode; measured here: W530 green channel, cytotoxicity proxy
Procedure, shortened: (§2)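 Beta-lactamase reporter inhibition, read as CCF4 fluorescence ratio (ex 405, em 460/530 nm) after 2 h at RT. HEK293T UAS-bla cells, 2500/well, were stimulated with 9-cis-RA at 500 or 100 nM final alongside test compound for 18 h at 37 C.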

[9] = target: Retinoic acid receptor RXR-alpha (Homo sapiens) (UniProt P19793); test: as above; conditions: HEK293T RXRa-UAS-bla, beta-lactamase ratio, antagonist mode
Procedure, shortened: as §2

[10] = qHTS assay for small molecule activators of the nuclear factor-kappa B (NF-kB) signaling pathway (AID 651749; active = well fitted activation curve with a large enough effect in the signal ratio; the % refers to the signal ratio; note: series mostly up to about 77 µM; % of control where 0% means no effect); conditions: NF-kB-bla ME-180 cells, beta-lactamase FRET ratio, 16 h; activation: stronger effect = higher value
Procedure, shortened: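 Beta-lactamase reporter expression, controlled by NF-kB response elements in ME-180 cells, was quantified fluorometrically via FRET disruption; cells at 2,000/well had been incubated with 23 nL test compound for 16 hr.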

[11] = qHTS assay for environmental chemicals that activate the Aryl hydrocarbon Receptor (AhR) signaling pathway (AID 651777); conditions: 1A2-DRE human hepatoma cells, luciferase, 24 h; activation: stronger effect = higher value; note: % of control where 0% means no effect; nearly all actives have a fitted effect of over 15% in size
Procedure, shortened: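 AhR activation is scored as a rise in luciferase from a stable DRE–CYP1A2 promoter construct in human hepatoma cells. Treatment lasts 24 hr at 37 C; detection uses One-Glo after 30 min at room temperature.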

[12] = target: Peroxisome proliferator-activated receptor alpha (Homo sapiens) (UniProt Q07869); test: qHTS assay for small molecule agonists of the peroxisome proliferator-activated receptor alpha (PPARalpha) signaling pathway (AID 651778); conditions: PathHunter PPARalpha complementation, chemiluminescence, 6 h; max response: stronger effect = higher value; note: % of control where 0% means no effect
Peroxisome proliferator-activated receptor alpha (Homo sapiens), sequence (Q07869 whole entry, looked up): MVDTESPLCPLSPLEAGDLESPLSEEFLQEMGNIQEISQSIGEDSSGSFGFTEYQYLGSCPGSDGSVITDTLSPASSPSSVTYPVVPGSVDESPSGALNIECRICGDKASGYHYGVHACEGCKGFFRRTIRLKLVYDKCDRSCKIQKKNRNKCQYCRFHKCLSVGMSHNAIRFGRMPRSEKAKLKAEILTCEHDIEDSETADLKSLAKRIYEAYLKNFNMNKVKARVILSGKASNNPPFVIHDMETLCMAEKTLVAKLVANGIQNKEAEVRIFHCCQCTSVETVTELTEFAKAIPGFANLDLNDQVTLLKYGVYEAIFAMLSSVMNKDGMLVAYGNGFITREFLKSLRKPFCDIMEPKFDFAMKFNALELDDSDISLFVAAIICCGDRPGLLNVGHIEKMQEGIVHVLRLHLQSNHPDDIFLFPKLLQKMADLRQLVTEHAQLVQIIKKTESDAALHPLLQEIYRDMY
Procedure, shortened: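 Cells plated at 2,000/well and held overnight at 37 C, 5% CO2, then compound added by pin tool for 6 hr; after PathHunter detection reagent and 60 min at room temperature, chemiluminescence from enzyme complementation was read.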

[13] = qHTS assay for small molecule agonists of the antioxidant response element (ARE) signaling pathway measured by Nrf2-dependant transcriptional activity - cell viability counter screen (AID 720653; active = well fitted curve in the direction sought with a large enough effect in the repeat runs; an effect the other way counts as inactive or inconclusive; note: % is set by controls: 0 for no effect and ±100 for the full control effect); conditions: ARE-bla HepG2 viability, CellTiter-Glo ATP luminescence, 16 h; max response: stronger effect = lower value
Procedure, shortened: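 ARE-bla HepG2 cells (2,000/well) rested 5 hrs at 37C/5% CO2, then exposed to compounds in DMSO for 16 hrs. Viability was read in the same wells as intracellular ATP by luminescence, 30 min at room temperature after reagent addition.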

[14] = qHTS assay for cell viability of HEK293 cells (AID 743288); conditions: ATP luminescence (CellTiter-Glo), 18 h; max response: stronger effect = lower value; note: % is set by controls: 0 for no effect and ±100 for the full control effect; nearly all actives have a fitted effect of over 50% in size
Procedure, shortened: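 Readout is luciferase-coupled ATP content (CellTiter-Glo luminescence, 30 min room temperature) as a measure of metabolically competent cells. Parental HEK293 cells were plated 5 h or more before compound addition, then treated 18 h at 37 C.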

[15] = qHTS assay for cell viability of the p53RE-bla HCT-116 cell line (AID 743292); note: % is set by controls: 0 for no effect and ±100 for the full control effect; nearly all actives have a fitted effect of over 55% in size
Procedure, shortened: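 Quantitative high-throughput format: compounds in DMSO were pinned onto p53RE-bla HCT-116 cells (4,000/well) and incubated 16 h at 37 C. Total intracellular ATP, read by CellTiter-Glo luminescence, reflects viable cell number.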

[16] = target: Nuclear receptor subfamily 1 group I member 2 (Rattus norvegicus) (UniProt Q9R1A7); test: qHTS assay for small molecule activators of the rat pregnane X receptor (rPXR) signaling pathway (AID 651751; call rule not given here; note: 0% is about no effect); conditions: rPXR reporter cells, luciferase (One-Glo), 24 h
Nuclear receptor subfamily 1 group I member 2 (Rattus norvegicus), sequence (Q9R1A7 whole entry, looked up): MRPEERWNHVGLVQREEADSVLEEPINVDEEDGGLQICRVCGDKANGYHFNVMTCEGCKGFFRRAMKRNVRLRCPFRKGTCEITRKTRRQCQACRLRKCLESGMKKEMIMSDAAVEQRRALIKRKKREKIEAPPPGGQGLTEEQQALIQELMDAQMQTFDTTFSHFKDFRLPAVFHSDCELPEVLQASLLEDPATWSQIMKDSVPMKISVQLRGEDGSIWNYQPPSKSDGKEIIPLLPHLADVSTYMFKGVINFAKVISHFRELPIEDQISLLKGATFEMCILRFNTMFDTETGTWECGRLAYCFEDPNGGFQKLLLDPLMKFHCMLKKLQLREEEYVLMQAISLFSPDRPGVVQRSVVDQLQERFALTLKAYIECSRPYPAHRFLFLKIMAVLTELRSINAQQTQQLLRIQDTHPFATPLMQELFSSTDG

[17] = qHTS assay for small molecule activators of the human pregnane X receptor (PXR) signaling pathway (AID 720659; call rule not given here; note: 0% is about no effect)
[18] = target: Glucocorticoid receptor (Homo sapiens) (UniProt P04150); test: qHTS assay for small molecule antagonists of glucocorticoid receptor signaling (AID 588533; active = well fitted inhibition curve with a large enough effect in the signal ratio, with a control signal flat, not every such curve was filed as active; the % refers to the signal ratio;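 note: cells stimulated with 2 nM dexamethasone as agonist; % is set by controls: 0 for no effect and ±100 for the full control effect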)
Glucocorticoid receptor (Homo sapiens), sequence (P04150 whole entry, looked up): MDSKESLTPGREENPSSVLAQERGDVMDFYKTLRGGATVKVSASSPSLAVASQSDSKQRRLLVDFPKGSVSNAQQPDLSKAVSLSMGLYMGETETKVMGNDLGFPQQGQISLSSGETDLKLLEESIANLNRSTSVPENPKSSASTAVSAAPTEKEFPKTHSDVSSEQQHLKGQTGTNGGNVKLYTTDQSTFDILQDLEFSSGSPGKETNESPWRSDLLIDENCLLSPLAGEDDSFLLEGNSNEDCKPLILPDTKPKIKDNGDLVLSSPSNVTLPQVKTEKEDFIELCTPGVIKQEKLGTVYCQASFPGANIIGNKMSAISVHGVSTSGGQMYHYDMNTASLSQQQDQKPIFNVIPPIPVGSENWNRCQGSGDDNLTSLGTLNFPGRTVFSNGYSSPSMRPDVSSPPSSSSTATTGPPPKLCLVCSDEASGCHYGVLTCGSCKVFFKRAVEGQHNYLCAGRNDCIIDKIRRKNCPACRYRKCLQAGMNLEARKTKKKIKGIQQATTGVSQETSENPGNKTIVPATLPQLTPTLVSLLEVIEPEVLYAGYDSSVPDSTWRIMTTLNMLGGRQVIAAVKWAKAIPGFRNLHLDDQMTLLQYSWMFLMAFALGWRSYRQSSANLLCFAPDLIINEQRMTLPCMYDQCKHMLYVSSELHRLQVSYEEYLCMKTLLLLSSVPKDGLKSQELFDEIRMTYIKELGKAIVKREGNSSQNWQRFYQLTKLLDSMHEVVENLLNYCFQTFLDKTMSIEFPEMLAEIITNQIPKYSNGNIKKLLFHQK
Procedure, shortened: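 Antagonist-mode qHTS: compound titrations added to GRE-bla HeLa cells, then dexamethasone 2 nM final; 18 h, 37 C. CCF4 FRET fluorescence normalized to dexamethasone and DMSO; IC50 from Hill fit.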

[19] = target: Peroxisome proliferator-activated receptor gamma (Homo sapiens) (UniProt P37231); test: qHTS assay for small molecule agonists of peroxisome proliferator-activated receptor gamma signaling (AID 588536; active = well fitted curve in the direction sought with a large enough effect in the signal ratio, with a control signal flat, not every such curve was filed as active; the % refers to the signal ratio;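 note: 0% = DMSO basal wells and 100% = rosiglitazone at 2 µM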)
Peroxisome proliferator-activated receptor gamma (Homo sapiens), sequence (P37231 whole entry, looked up): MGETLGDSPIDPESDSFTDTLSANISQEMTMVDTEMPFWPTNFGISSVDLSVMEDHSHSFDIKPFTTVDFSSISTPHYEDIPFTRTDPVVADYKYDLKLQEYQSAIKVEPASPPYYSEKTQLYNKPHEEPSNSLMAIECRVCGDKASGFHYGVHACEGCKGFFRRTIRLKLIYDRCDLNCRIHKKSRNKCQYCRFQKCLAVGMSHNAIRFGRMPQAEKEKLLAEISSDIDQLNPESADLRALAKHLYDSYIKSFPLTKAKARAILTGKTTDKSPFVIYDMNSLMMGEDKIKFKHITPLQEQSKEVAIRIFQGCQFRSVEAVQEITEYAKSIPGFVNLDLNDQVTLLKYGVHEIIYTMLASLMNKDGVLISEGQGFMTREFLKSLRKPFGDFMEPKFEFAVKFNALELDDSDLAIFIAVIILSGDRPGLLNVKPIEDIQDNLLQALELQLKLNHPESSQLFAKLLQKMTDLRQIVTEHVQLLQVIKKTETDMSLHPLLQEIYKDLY
Procedure, shortened: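 Using GeneBLAzer HEK293 cells, response was quantified by CCF4 fluorescence and normalized between basal DMSO (0%) and rosiglitazone 2 uM (100%); curves yielded half-maximal stimulation concentration and efficacy.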

[20] = qHTS assay for small molecule agonists of the antioxidant response element (ARE) signaling pathway measured by Nrf2-dependant transcriptional activity (AID 720636; active = well fitted curve in the direction sought with a large enough effect in the repeat runs; an effect the other way counts as inactive or inconclusive;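 note: HepG2 cells with an ARE-driven luciferase reporter; % of control where 0% means no effect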)
Procedure, shortened: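 First, ARE-luc HepG2 cells attached for 6 hr at 37 C in 1% dialyzed FBS medium. Next, compound or DMSO was added and incubated 16 hr. Finally, ONE-Glo reagent was added and luminescence measured after 30 min.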

Compound | Potency [1] | Potency [2] | max response [3] [%] | Potency [4] | max response [5] [%] | Potency [6] | Potency [7] | max response [8] [%] | max response [9] | activation [10] | activation [11] | max response [12] | max response [13] | max response [14] | Potency [15] | max response [16] | outcome [17] | Potency [18] | outcome [19] | Potency [20]
CC(C)c1cccc(C(C)C)c1 | inactive | inactive | -5.64 | inactive | -9.24 | inactive | inactive | -3.77 | -4.2% (inactive) | -0.667% (inactive) | 2.18% (inactive) | -1.99% (inactive) | -8.28% (inactive) | -5.18% (inactive) | inactive | -1.81% (inactive) | inactive |  |  | 
CCCCC(CC)C(=O)OCCOCCOCCOC(=O)C(CC)CCCC (stereo not given) | inactive | inactive | 37.3 | inactive | 18.8 | inactive | inactive | -5.42 | -7.08% (inactive) | -6.56% (inactive) |  | 0.387% (inactive) | 1.57% (inactive) | -11.7% (inactive) | inactive | 4.7% (inactive) | inactive | inactive | inactive | inactive
CCCCCCCCCCCCCc1ccccc1 | inactive | inactive | 21.6 | inactive | -8.78 | inactive | inactive | -13.4 | -2.52% (inactive) | -0.242% (inactive) | 2.83% (inactive) | -0.643% (inactive) | -7.31% (inactive) | 4.66% (inactive) | inactive | 0.527% (inactive) | inactive | inactive | inactive | inactive
CCOC(=O)C1=NN(c2ccc(Cl)cc2Cl)C(C)(C(=O)OCC)C1 (stereo not given) | inactive | inactive |  |  | -4.87 | inactive | inactive |  |  | -1.4% (inactive) | -3.22% (inactive) |  | 0.425% (inactive) | -23.5% (inactive) | inactive | -0.641% (inactive) |  | inactive |  | inactive
N[C@@H]1[C@@H](O)[C@H](O)[C@@H](CO)O[C@H]1O | inactive | inactive | 8.04 | inactive | -2.29 | inactive | inactive | -16.6 | 6.05% (inactive) |  | 2.2% (inactive) | -1.62% (inactive) | -11.9% (inactive) | -8.29% (inactive) | inactive | -3.38% (inactive) | inactive |  | inactive | inactive
C=CC(=O)OCC[N+](C)(C)C | inactive | inactive | 35.3 | inactive | 1.33 | inactive | inactive | 1.52 | 1.59% (inactive) |  | 0.372% (inactive) | -0.129% (inactive) |  | -5.74% (inactive) | inactive | -0.896% (inactive) |  |  | inactive | inactive
NNS(=O)(=O)c1ccc(Oc2ccc(S(=O)(=O)NN)cc2)cc1 | inactive | 447 nM (active) | 18.7 | inactive | -6.27 | inactive | inactive | -11.5 | -7.05% (inactive) | -1.01% (inactive) | 0.263% (inactive) | -6% (inactive) |  | 0.11% (inactive) | inactive | 8.65% (inactive) | inactive |  | inactive | inactive
CCCCN(CCCC)CCCC | inactive | inactive | 31.3 | inactive | -9.25 | inactive | inactive | -19.1 |  | -1.19% (inactive) | -2.43% (inactive) | 3.75% (inactive) | -5.72% (inactive) | -10.1% (inactive) | inactive | -4.71% (inactive) | inactive | inactive |  | inactive
O=C(O)C(c1ccc(Cl)cc1)c1ccc(Cl)cc1 | inactive | inactive | -10.8 | inactive |  |  | inactive | -10.2 | 12.2% (inactive) | 0.121% (inactive) | -0.789% (inactive) | 3.51% (inactive) | -12.1% (inactive) | 0.137% (inactive) | inactive | -4.74% (inactive) | inactive |  |  | inactive
O=C(O)CCCCCCCCCCC(=O)O | inactive | inactive | 18.9 | inactive | 0.198 | inactive | inactive | 2.61 | 7.09% (inactive) | -0.986% (inactive) | 3.26% (inactive) | -1.09% (inactive) | -6.19% (inactive) | -10.8% (inactive) | inactive | 0.83% (inactive) | inactive | inactive |  | inactive
Cl[Si](Cl)(c1ccccc1)c1ccccc1 | inactive | inactive | 5.91 | inactive | -17.4 | inactive | inactive | -8.47 | -0.846% (inactive) |  | -1.05% (inactive) | 5.98% (inactive) | -10.9% (inactive) | 1.19% (inactive) |  |  |  | inactive | inactive | inactive
CCCCNS(=O)(=O)c1ccccc1 | inactive | inactive |  |  |  |  | inactive | -16.3 | 5.33% (inactive) | 0.692% (inactive) | 0.36% (inactive) | 0.574% (inactive) | -8.48% (inactive) | -3.87% (inactive) | inactive | -0.0697% (inactive) | inactive | inactive | inactive | inactive
CNc1nc(=O)n(C2CCC(O)CC2)c(=O)n1C (stereo not given) | inactive | inactive | 29.9 | inactive | -9.94 | inactive | inactive | -9.65 | 4.66% (inactive) | -0.329% (inactive) | -1.26% (inactive) | -1.33% (inactive) | -6.82% (inactive) | -1.62% (inactive) |  | -0.414% (inactive) | inactive | inactive | inactive | inactive
